In PubChem BioAssay (NCI) one finds growth inhibition data, which are given here for 40 compounds.

Molecules are shown by their SMILES. This is part of a sample that, as a whole, favours compounds with a hit. Of some 79,000 tested, about 15% had one in any assay. Unmarked numbers belong to inactive results. No stated cut-off is given here; in the data, active means growth inhibition above about 70%; inactive means the rest.

The assay is described as follows: NCI Yeast Anticancer Drug Screen. Data for the rad50 strain (AID 155).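 Further: 0% = growth of vehicle-only cultures of the same strain.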 Conditions: S. cerevisiae rad50 strain growth inhibition; at 50.0 µM; hits give high values. In a few lines:
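Compounds were tested on a yeast strain with an engineered DNA damage repair alteration; the reported value is growth inhibition normalised to vehicle treatment.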
With `CCC(c1ccc(N(CC)CC)cc1[N+](=O)[O-])c1ccc(N(CC)CC)cc1[N+](=O)[O-]`, the growth inhibition is 29%.

With `O=C1CC2(CCc3ccccc32)C(=O)N1CN1CCN(CCO)CC1` (stereo not given), the growth inhibition is 12.6%.

In the case of `CC(C)CC(C)C`, the growth inhibition was 17.9%.

Consider `Nc1nc(Cl)cc(Nc2ccc3c(c2)CCC3)n1`, for which the growth inhibition is 15.2%.

On to `CC1N=C(SCC(=O)c2ccc(Cl)cc2)N2C(C)N=C(SCC(=O)c3ccc(Cl)cc3)N12` (stereo not given), for which the growth inhibition is -0.65%.

As to `COc1ccc(/C=N\O[Si](C)(C)C(C)(C)C)cc1O[Si](C)(C)C(C)(C)C`, the growth inhibition is 31.9%.

On to `CCOC(=O)/C(=C\c1c(C)[nH]c2ccccc12)P(=O)(OCC)OCC`, for which the growth inhibition was -15.2%.

For the compound `COC1(C2COc3cc(OCc4ccccc4)ccc3C2=O)C=C2OCOC2=CC1=O` (stereo not given), the growth inhibition is -16.6%.

Regarding `CCNC1(C(=O)O)CCCCC1`, the growth inhibition is 1.4%.

As for `COC(=O)C(C)CC(C)C(=O)OC` (stereo not given), the growth inhibition is 19.6%.

Regarding `CN(C)C=Nc1c(Br)cc(Br)c2nonc12`, the growth inhibition is -26.7%.

As to `c1ccc(C2=C(c3ccccc3)c3ccccc3C2)cc1`, the growth inhibition was 0.3%.

With `C/C(=C\c1ccccc1)C(=O)c1c(C)cc(C)cc1C`, the growth inhibition was 26.9%.

Take `COc1ccc(Cl)cc1NC(=O)Oc1ccccc1C(N)=O`: the growth inhibition is -1.05%.

`C=CCN=C1NC(=O)C(CC(=O)Nc2cccc(Cl)c2)S1` (stereo not given): the growth inhibition is -41%.

Regarding `Cc1ccc2cccc(CCOC(=O)c3ccc([N+](=O)[O-])cc3)c2c1`, the growth inhibition was -13.5%.

With `CCC(=O)Nc1cccc2ccccc12`, the growth inhibition was 5.1%.

Consider `CN(C)S(=O)(=O)C(CO)c1ccccc1` (stereo not given), for which the growth inhibition was 5.75%.

For the compound `Cc1occ(Br)c(=O)c1O`, the growth inhibition was 12.9%.

For the compound `O=C1C=C2CCC(c3ccc(O)cc3)CC2CC1` (stereo not given), the growth inhibition is -3%.

As to `CC(C)C1c2ccccc2C(=O)C1C(N)=O` (stereo not given), the growth inhibition is -16.9%.

For the compound `Nc1nc2c(C(=O)NCc3cccs3)nnn2c2cccc(Cl)c12`, the growth inhibition is -6.25%.

On to `CC(Br)C(=O)c1ccc2ncccc2c1` (stereo not given), for which the growth inhibition was 5.15%.

With `OCC1CCCCCCC1`, the growth inhibition was -4.25%.

As for `COc1cccc(C(=O)NNC(=O)c2ccc3ccccc3c2)c1`, the growth inhibition was 13.2%.

For the compound `C1CC2(CC3(C1)SCCS3)SCCS2`, the growth inhibition is -0.3%.

For `Cc1cc(C)nc(Nc2nc3ccc([N+](=O)[O-])cc3[nH]2)n1`, the growth inhibition was 0.5%.

Consider `CC(=O)Oc1ccc(C(C)(C)C)cc1C`, for which the growth inhibition was 6.05%.

In the case of `CC(C)N(CCC#N)C(=S)Nc1cccc(C(F)(F)F)c1`, the growth inhibition was 21.6%.

Turning to `O=C1OC(=Nc2ccccc2Cl)c2ccccc21`, the growth inhibition is -21.6%.

Turning to `C/C=C/C(=O)OC/C=C(\C)CCC=C(C)C`, the growth inhibition was -26.4%.

Turning to `O=[N+]([O-])c1ccc(S(=O)(=O)N/N=C\c2cc([N+](=O)[O-])ccc2O)cc1`, the growth inhibition is 11.8%.

`COc1ccc(/C=C/C(=O)C(C)(C)C)cc1OC`: the growth inhibition was 25.4%.

For the compound `CSc1nc2c(c(=O)[nH]1)CC(=O)N2`, the growth inhibition is 0.35%.

For `Cc1cc(C)cc(Cc2ccc3ccccc3c2)c1`, the growth inhibition was 2.9%.

For the compound `O=C(O)CCC(=O)NC(c1ccccc1)(c1ccccc1)c1ccccc1`, the growth inhibition is -17.4%.

For the compound `CN(/N=C/c1ccccn1)C1=NCCN1`, the growth inhibition is -23.9%.

Turning to `COc1ccc(C2Oc3cc(OC)c(OC)cc3C2CCl)cc1OC` (stereo not given), the growth inhibition is -20.1%.

Consider `Cc1cccc(C)c1Nc1nc(C)c(C(=O)CC(=O)C(=O)Nc2c(C(C)C)cccc2C(C)C)s1`, for which the growth inhibition was 18.3%.

Regarding `O=C1c2cccc3cccc(c23)C(=O)N1CCCN(CCO)CCO`, the growth inhibition is -1.25%.
